# Most compounds without a hit are left out; they make up all but 6.2% or so of the library.
# LASV entry inh – Lassa virus entry inhibition; Lassa virus pseudotype entry inhibition, cell reporter; Potency, µM (titrated, usually from 37.9 µM), without a hit: at the highest dose activity change, negative = inhibition, hits mostly inhibitors; 300,000 tested, 1.2% active; AID 540256; calls by dose curve; tested in HEK293 cells; also: potency is read from the fitted curve at half-maximal effect; nearly all actives have a fitted effect of over 50% in size
# MARV entry inh – blocks Marburg virus binding to or entry into cells; Marburg virus pseudotyped entry inhibition, cell reporter; Potency, µM (doses to about 37.8 µM), without a hit: at the highest dose activity change, negative = inhibition, actives largely listed as inhibitors; 300,000 tested, 1.8% active; AID 540276; calls by dose curve; tested in HEK293 cells; also: potency is read from the fitted curve at half-maximal effect
# FMDV inh – foot and mouth disease virus antiviral activity; 410,000 tested, 1.2% active; AID 1159524; Potency, µM (highest dose often 57.9 µM), for the others: at the highest dose activity change, negative = inhibition, usual class: inhibitors; FMDV antiviral cell-based qHTS; calls by dose curve; tested in HEK293T cells; also: read-out not given here; potency is read from the fitted curve at half-maximal effect; nearly all actives have a fitted effect of over 45% in size
# HCMV inh – blocks human cytomegalovirus replication; HFF cells, HCMV-luciferase reporter, 72 h; stronger effect = lower value; AID 1259415; 410,000 tested, 4.5% active; activity change, negative = inhibition, % at 57.5 µM; in the data active = activity change below about -60%; inconclusive = no clear call, values can overlap the other calls; inactive = above about -39%
#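 Steps: HFFs plated, 16 h 37C; compounds added; HCMV-luciferase added to MOI 1 PFU/cell; 72 h 37C; OneGlo reagent, 5 min room temperature; luminescence read, normalized to controls.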
# * = called active by the depositor; u = inconclusive; x = not tested or not shown; + = active, no number; ! = not active in a repeat; [ ] = remark or other dose. % is scaled to controls: 0 for no effect and ±100 for the full control effect.
SMILES,LASV entry inh,MARV entry inh,FMDV inh,HCMV inh
COc1ccc(C2=Nn3c(nnc3-c3ccccc3F)SC2)cc1OCC1CC1,x,x,u,-97.7*
C[n+]1cc2c3c(ccc2c2ccc4cc5c(cc4c21)OCO5)OCO3,x,0.891µM*,25.1µM*,-97.9*
CCOC(=O)[C@@]1([C@@H](NC(=O)OC)c2cccc(F)c2)CCCC1=O,x,-13.4%[14.2 µM],x,x
NC(=O)c1cc(N)ccc1N1CCCCC1,-5.3%,12.8%[46.1 µM],11.8%,-60.6*
COc1ccc(-c2csc(NC(=O)CSCC(=O)Nc3cc(C)on3)n2)c(OC)c1,1.2%,2.5%,5.6%,-3.4
Cn1cc(CCC(=O)N2CCCC(CCC(=O)NCc3ccccc3F)C2)cn1 (stereo not given),x,x,16.6%,-24.2
O=C(O)c1cccc(N2C(=O)c3ccc(C(=O)c4cccc([N+](=O)[O-])c4)cc3C2=O)c1,1.4%[46.1 µM],-4.4%[46.1 µM],-4.4%,-21.5
Cc1ccc(NC(=O)CN2C(=O)C3(SCC(=O)N3c3cccc(Cl)c3)c3ccccc32)cc1C (stereo not given),u,x,-11.3%,-64.8*
O=c1[nH]c(NNC(=S)NCc2ccccc2)nc2c1C1(CCCCC1)Cc1ccccc1-2,x,x,-23.0%,-62.3*
CCOC(=O)c1ccc(N2C(=O)c3[nH]nc(-c4ccccc4)c3C2c2cccs2)cc1 (stereo not given),u,u,-57.9%,-98.1*
N/C(=N\O)c1ccc(NC(=O)c2ccc(Br)o2)cc1,5.4%,-2.7%,28.0%,0.6
Cc1ccn2c(Nc3ccc4c(c3)OCO4)c(-c3ccccn3)nc2c1,u,u,u,-97.7*
COc1ccc(CCNC(=O)c2cc(-c3ccc(Cl)cc3)on2)cc1OC,u,-8.8%[46.1 µM],8.1%,-9.6
CCOc1ccc(-n2c(=O)c3sccc3n(CC(=O)Nc3cccc(OC)c3)c2=O)cc1,x,x,-2.8%,+
Cc1cccc2cc3c(N)c(C(=O)Nc4ccc(N5CCOCC5)cc4)sc3nc12,13µM*,u,x,-18.9
COc1ccc(-n2nnc3c(SC(C(C)=O)C(=O)N(C)C)ncnc32)cc1 (stereo not given),x,x,31.6µM*,-15.1
Cn1ccnc1C(O)(c1ccccc1)c1ccccc1,13.9%,24.6%,-2.9%,-32.0
CC1=NN(c2ccc([N+](=O)[O-])cc2)C(=O)/C1=C\N(C)C,7.3%,7.8%,13.7%,3.6
COc1ccc(-c2noc(N(c3cccc(Cl)c3)c3nc(-c4ccc(OC)c(OC)c4)no3)n2)cc1OC,-3.7%[46.1 µM],5.8%[46.1 µM],3.2%,15.9
O=C(CSc1nccc(-c2cccs2)n1)Nc1cccc(Cl)c1,-27.5%,13.8%[14.2 µM],-22.6%,-25.5
CCOC(=O)N1CCC(NC(=O)c2cnn(-c3ccc(C)cc3)c2-n2cccc2)CC1,2.6%[46.1 µM],x,6.2%,-1.7
COc1ccc(C2c3[nH]c4ccccc4c3CCN2C(=O)CCC2CCCC2)cc1 (stereo not given),u,x,-21.5%,-82.5*
COc1ccccc1CNS(=O)(=O)c1cc(C(=O)Nc2cccc(C(F)(F)F)c2)ccc1F,u,x,-24.3%,-66.6*
O=C(CSC1=Nc2ccccc2C2CC=NN12)Nc1ccc(F)cc1Cl (stereo not given),u,u,u,7.8
CC(=O)c1ccccc1NC(=O)CSc1nc2ccccc2c(=O)n1CCCN1CCOCC1,3.4%,5.0%,u,-22.2
SMILES,LASV entry inh,MARV entry inh,FMDV inh,HCMV inh
CCOc1ccccc1N(CC(=O)NCC1CCCO1)C(=O)CNS(=O)(=O)c1ccccc1 (stereo not given),5.3%,-3.7%[46.1 µM],4.5%,-68.8*
COc1ccc(N2C(=O)CC(N3CCN(c4ccccc4F)CC3)C2=O)cc1 (stereo not given),2.5%,15.1%,x,-0.4
Cc1ccc(NC(=O)c2c3c(nc4ccccc24)CCC3)cc1,-3.9%,-10.8%[46.1 µM],-6.2%,18.4
Oc1cc2c(cc1O)C(c1ccccc1)CNCC2 (stereo not given),u,15.8µM*!,-11.9%,-30.7
COc1ccc(C)cc1NC(=O)CSc1nc(=O)n(Cc2cccnc2)c2c1CCC2,-0.7%[46.1 µM],x,-5.0%,-5.2
CCOc1ccc(NC(=O)CNC(=O)c2nn(-c3ccc(OC)cc3)c(=O)c3ccccc23)cc1,x,-20.9%[46.1 µM],-19.3%,-64.7*
O=C(CCN1C(=O)/C(=C\c2ccccc2)SC1=S)N1CCCCC1,0.0%,2.5%[46.1 µM],9.7%,-67.5*
CN1CCc2cc(Cl)c(O)cc2[C@H]2c3ccccc3CC[C@@H]21,x,x,0.0%,x
O=C(Nc1ccc2nc(SCC(=O)N3CCc4ccccc43)sc2c1)c1cccc(Cl)c1,-6.1%[46.1 µM],24.4%[46.1 µM],-10.8%,36.9
COc1ccc(CCNC(c2ccc(F)cc2)c2nnc(-c3ccccc3Cl)o2)cc1OC (stereo not given),-28.4%[46.1 µM],12.6µM*,u,-9.1
CCC(C(=O)Nc1sc(C(N)=O)c(C)c1C(=O)OC)c1ccccc1 (stereo not given),x,12.6µM*,-22.3%,11.6
O=S(=O)(c1ccccc1)c1ncc(C(F)(F)F)cc1Cl,u,u,11.2µM*,-29.6
CN1C(=O)C(C)(C)c2cc(S(=O)(=O)N3CCC(C(=O)Nc4ccc(Cl)cc4)CC3)ccc21,x,x,-26.1%,u
O=C(NCCN1CCN(C(=O)c2ccc(Br)cc2)CC1)c1ccc(Br)cc1,-21.3%[46.1 µM],-0.7%[46.1 µM],u,-66.3*
Cc1ccc2[nH]c3c(c2c1)CCCC3NC(=O)CCl (stereo not given),8.91µM*,5.62µM*,-7.0%,x
CC(C)(C)NC[C@@H](O)COc1cccc2c1CCCC2=O,x,x,-11.8%,-38.2
COc1ccc(NC(=O)c2oc3ccc(S(=O)(=O)N4CCCCC4)cc3c2C)cc1,u,x,17.8µM*,-34.2
Cc1cc(C)cc(NC(=S)NC(=O)CCN2C(=O)c3ccccc3C2=O)c1,12.8%,-2.2%[46.1 µM],-9.6%,3.4
O=C(NCc1ccco1)c1cc(C(=O)C2CCCCC2)c[nH]1,u,-5.1%,14.2%,-5.1
N#C/C(=C(/O)c1ccc([N+](=O)[O-])o1)c1nc2ccccc2[nH]1,x,x,-17.9%,-74.5*
CN(C)S(=O)(=O)c1cccc(NC(=O)CSc2ncnc3ccccc23)c1,u,u,u,-15.1
COc1ccc(OC)c(-c2nnc3n2N=C(c2ccc(OC)c(OC4CCOC4)c2)CS3)c1 (stereo not given),x,x,-17.0%,-75.3*
CC(C)COc1ccc(C(=O)NC(CC(C)C)C(=O)O)cc1 (stereo not given),4.1%,26.8%,15.5%,-5.6
CN1CCC2(CC1)Nc1nc(SCc3ccc(Cl)cc3)nn1C1=C2CN(C)CC1,14.1µM*,u,-24.1%,-27.4
O=c1c2ccccc2[nH]c(=S)n1-c1cccc(S(=O)(=O)N2CCCC2)c1,11.6%,0.1%[46.1 µM],-27.5%,-76.7*
SMILES,LASV entry inh,MARV entry inh,FMDV inh,HCMV inh
CCN(CC)CCNC(=O)c1ccc2c(=O)n3nc(Nc4ccccc4)sc3nc2c1,14.7%[46.1 µM],x,-7.7%,-90.5*
CCOC(=O)c1c(NC(=O)CSc2nncs2)sc(C)c1-c1ccccc1,u,u,u,-63.9*
CCN(CC)S(=O)(=O)c1cc(-c2nnc(Nc3ccc(OC)c(C(N)=O)c3)c3ccccc23)ccc1C,u,x,u,-64.7*
COc1ccccc1N(C)S(=O)(=O)c1ccc(C(=O)O)cc1,3.7%[46.1 µM],19.4%[46.1 µM],30.6%,u
COC(=O)c1sccc1NC(=O)C1CC(C)=C(C)CC1C(=O)O (stereo not given),24.6%[46.1 µM],1.8%[46.1 µM],-10.4%,3.3
Cc1ccc(S(=O)(=O)N(C(=O)c2ccncc2)c2ccc(OC(=O)c3ccncc3)cc2)cc1,-18.0%,-32.8%,-20.5%,-67.5*
O=C(c1ccc(Cl)cc1)c1cn(Cc2ccccc2)c2cc3c(cc2c1=O)OCCO3,u,u,0.0%,-63.5*
